Measured values: PubChem BioAssay (Tox21)
Inconclusive results are not listed. Where a call stands in place of a potency, no number is given. Calls of active or inactive are those of the source. Calls follow the shape of the dose curve; as a rule, active = well fitted cell-killing curve with a large enough effect in the repeat runs; inconclusive = weak or mixed curves, or effect the other way; inactive = flat fitted curve, though single readings scatter.

Experiment: Caspase-3/7 induction in HepG2 cells by small molecules, qHTS cell viability counter screen (AID 1346981); also: nearly all actives have a fitted effect of over 30% in size
Settings: CellTiter-Fluor fluorescence, 17 h; series mostly up to 92.4 µM
In short: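 Wild-type HepG2 cells, 2,000/well, settled 5 hr at 37 C, 5% CO2 before compound addition. Viability read by CellTiter-Fluor fluorescence, reagent added after 16 hr compound exposure, then 1 hr at 37C, in the same wells as the caspase read.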
Potency is read from the fitted curve at half-maximal effect.

SMILES | Potency
CCCCC(CC)COP(=O)(O)OCC(CC)CCCC (stereo unspecified) | inactive
C/C(=C(/OCCOc1ccc(Cl)cc1)c1ccc(Cl)cc1Cl)n1ccnc1 | inactive
O=C(OC[C@H]1O[C@@H](OC(=O)c2cc(O)c(O)c(OC(=O)c3cc(O)c(O)c(O)c3)c2)[C@H](OC(=O)c2cc(O)c(O)c(OC(=O)c3cc(O)c(O)c(O)c3)c2)[C@@H](OC(=O)c2cc(O)c(O)c(OC(=O)c3cc(O)c(O)c(O)c3)c2)[C@@H]1OC(=O)c1cc(O)c(O)c(OC(=O)c2cc(O)c(O)c(O)c2)c1)c1cc(O)c(O)c(OC(=O)c2cc(O)c(O)c(O)c2)c1 | 18.5 µM (active)
C/C=C(\C)C(=O)OCc1ccccc1 | inactive
CC(C)(C)CC(C)(C)c1ccc(OCCOCC[N+](C)(C)Cc2ccccc2)cc1 | 61.1 µM (active)
CC(C)=CCOc1ccc(/C=C/C(=O)c2ccc(OCC=C(C)C)cc2OCC(=O)O)cc1 | inactive
Clc1ccc2cc3ccccc3cc2c1 | inactive
O=C(O)c1ccc(Cl)c(Cl)c1 | inactive
Nc1cc(C(F)(F)F)ccc1S | inactive
O=C1Cc2cc(CCN3CCN(c4nsc5ccccc45)CC3)c(Cl)cc2N1 | inactive
O=c1cccccc1O | inactive
CN(C)CCCOC1(Cc2ccccc2)CCCCCC1 | inactive
C=C(C)C(=O)OCC[N+](C)(C)C | inactive
OCCCCCCCCCCCCBr | inactive
CCCCCCCCOC(=O)c1ccc(O)cc1 | inactive
COC(=O)c1cc(Cl)ccc1OC | inactive
